Test results published in PubChem BioAssay (Tox21).
Several values for one entry are separate records, joined by “and”; a condition that tells them apart may be missing. Equal values may be shown once. Records with an inconclusive call do not appear. A call without a number means that no potency is given here. Some structures have more than one record in an assay (separate samples or runs), and their calls can disagree. Activity calls are given as the source filed them. The call rests on the fitted dose curve; in most records, active means well fitted cell-killing curve with a large enough effect in the repeat runs; inconclusive means weak or mixed curves; inactive means flat fitted curve, though single readings scatter.

Assay: qHTS assay to identify small molecule antagonists of the estrogen receptor beta (ER-beta) signaling pathway - cell viability counter screen (AID 1259382); further: nearly all actives have a fitted effect of over 55% in size
Conditions: ER-beta-UAS-bla HEK293T viability, CellTiter-Glo luminescence, 16 h; series mostly up to 92.4 µM; activity change, negative = cytotoxicity: at the top concentration
From the text: U.S. Tox21 Program National Center for Advancing Translational Sciences [NCATS] NIH Chemical Genomics Center [NCGC] U.S. Environmental Protection Agency [EPA] National Institutes of Environmental Health Sciences [NIEHS] National Toxicology Program [NTP] U.S. Food and Drug Administration [FDA] Tox21 Assay Overview: Estrogen receptor (ER), a nuclear hormone receptor, plays an important role in development, metabolic homeostasis and reproduction. Two subtypes of ER, ER-alpha and ER-beta, have similar expression patterns with some uniqueness in both types. Endocrine disrupting chemicals (EDCs) and their interactions with steroid hormone receptors like ER causes disruption of normal endocrine function. To identify the compounds that inhibit ER signaling, an ER-beta-UAS-bla GripTite cell line (Life Technologies, Madison, WI, USA) containing a beta-lactamase reporter gene under the control of an UAS response element was used to screen Tox21 10K compound library. The cytotoxicity of the Tox21 compound library against the ER-beta-bla cell line was tested in parallel by measuring the cell viability using CellTiter-Glo assay in the same wells.
Tox21 Assay Protocol Summary: ER-beta-UAS-bla HEK293T cells were dispensed at 2,000 cells/4 uL of assay medium containing 2% charcoal stripped FBS per well into black wall/clear-bottom 1536-well plates using a Multidrop Combi (ThermoFisher Scientific, Waltham, MA) dispenser. After the assay plates were incubated at a 37C and 5% CO2 for 6 hr, 23 nL of compounds dissolved in DMSO, positive controls or DMSO only was transferred to the assay plate by a Pintool station (Kalypsys, San Diego, CA), followed by addition of 1 uL (1nM as final concentration) of 17-beta-estradiol (E2) in assay medium using a Flying Reagent Dispenser (FRD, Aurora Discovery, San Diego, CA). The plates were incubated at 37C and 5% CO2 for 16 hr. Then 1 uL of LiveBLAzer B/G FRET substrate was added using a Flying Reagent Dispenser, the plates were incubated at room temperature for 2 hours, and fluorescence intensity was measured by an Envision plate reader (PerkinElmer, Shelton, CT). For cell viability readout that measures cytotoxicity, 4 uL/well of CellTiter-Glo reagent was added into the assay plates using a FRD. After 30 min incubation at room temperature, the luminescence intensity in the plates was measured using a ViewLux (PerkinElmer) plate reader.
Potency means the concentration at half of the fitted maximal effect.

Compound	Potency	activity change, negative = cytotoxicity
CCCCCCCCCC(=O)OC	inactive	
C=CC(C)(CCC=C(C)C)OC(C)=O (stereo not given)	inactive	
CCCCCCCCCCCO	inactive	
c1ccc(Nc2ccccc2)cc1	inactive	
O=C=Nc1ccc(Cc2ccc(N=C=O)cc2)cc1	inactive	
CC(=O)c1ccccn1	inactive	
C#C[C@]1(O)CC[C@H]2[C@@H]3CCC4=Cc5oncc5C[C@]4(C)[C@H]3CC[C@@]21C	48.6 µM (active) and 26.6 µM (active)	
CNCCCC12CCC(c3ccccc31)c1ccccc12	15.4 µM (active) and 26.6 µM (active)	
O=C(Nc1ccc(Cl)cc1)Nc1ccc(Cl)c(Cl)c1	inactive	
CCC(C)(O)CCCC(C)C (stereo not given)	inactive	
O=CCc1ccccc1	inactive	
Cc1c(C(N)=O)cc([N+](=O)[O-])cc1[N+](=O)[O-]	inactive	
Cc1c(OCC(F)(F)F)ccnc1CS(=O)c1nc2ccccc2[nH]1 (stereo not given)	inactive	
CCOCCOCCO	inactive	
Cc1ccc(C(=O)c2cc(O)c(O)c([N+](=O)[O-])c2)cc1	inactive	
OCCO	inactive	
CCCC(=O)O	inactive	
C/C=C/C(=O)O	inactive	
COc1cccc2c1C(=O)c1c(O)c3c(c(O)c1C2=O)C[C@@](O)(C(=O)CO)C[C@@H]3O[C@H]1C[C@H](N)[C@H](O)[C@H](C)O1		2.19% [at 42.5 µM] (inactive)
Cc1ncc[nH]1	inactive	

Compound	Potency	activity change, negative = cytotoxicity
O=C(COc1ccc(Cl)cc1)N1CCN(Cc2ccc3c(c2)OCO3)CC1	inactive	
CN1C(C(=O)Nc2ccccn2)=C(O)c2ccccc2S1(=O)=O	inactive	
CC(C)CC(C)(O)C#CC(C)(O)CC(C)C (stereo not given)	inactive	
Nc1ncn([C@@H]2O[C@H](CO)[C@@H](O)[C@H]2O)c(=O)n1	inactive	
CCCCC(CC)COCC1CO1 (stereo not given)	inactive	
c1cc(-c2ccncc2)ccn1	inactive	
CC(C)OC(=O)C(C)(C)Oc1ccc(C(=O)c2ccc(Cl)cc2)cc1	inactive	
O=C(c1ccccc1)c1ccc(O)cc1O	62.3 µM (active) and inactive	
CCOC(=O)C(C#N)=C(c1ccccc1)c1ccccc1	inactive	
COc1ccc(OC)c(C(O)CNC(=O)CN)c1 (stereo not given)	inactive	
O=C(OCc1ccccc1)c1ccccc1O	inactive	
c1ccncc1	inactive	
CCC(C)c1ccccc1O (stereo not given)	inactive	
OC(CCl)CCl	inactive	
COC(C)COC(C)COC(C)CO (stereo not given)	inactive	
COC(=O)CCC(=O)OC	inactive	
Cc1cccc([N+](=O)[O-])c1C	inactive	
CC1=CCC(C(C)(C)O)CC1 (stereo not given)	inactive	
C[Si](C)(C)O[Si](C)(C)C	inactive	
CCCCNS(=O)(=O)c1ccccc1	inactive	
